# Data taken from paper PMC7862700, “An all-to-all approach to the identification of sequence-specific readers for epigenetic DNA modifications on cytosine”.
# Tests used:
# Assay in all cases: DAPPL (digital affinity profiling via proximity ligation, sequencing); 10 mM Tris-HCl pH 7.5, 50 mM NaCl, 1 mM DTT, 4% glycerol, room temperature, 30 min; GST-TFs on glutathione beads, 16-mer random dsDNA library, 0.1% formaldehyde crosslink after washing; high values mean tight binding
# FLI1 = molecular target: T1, FLI1 (Homo sapiens, UniProt Q01543 1-452); details: protein: recombinant; tags: N-terminal GST; dsDNA, one strand shown
# T1 sequence: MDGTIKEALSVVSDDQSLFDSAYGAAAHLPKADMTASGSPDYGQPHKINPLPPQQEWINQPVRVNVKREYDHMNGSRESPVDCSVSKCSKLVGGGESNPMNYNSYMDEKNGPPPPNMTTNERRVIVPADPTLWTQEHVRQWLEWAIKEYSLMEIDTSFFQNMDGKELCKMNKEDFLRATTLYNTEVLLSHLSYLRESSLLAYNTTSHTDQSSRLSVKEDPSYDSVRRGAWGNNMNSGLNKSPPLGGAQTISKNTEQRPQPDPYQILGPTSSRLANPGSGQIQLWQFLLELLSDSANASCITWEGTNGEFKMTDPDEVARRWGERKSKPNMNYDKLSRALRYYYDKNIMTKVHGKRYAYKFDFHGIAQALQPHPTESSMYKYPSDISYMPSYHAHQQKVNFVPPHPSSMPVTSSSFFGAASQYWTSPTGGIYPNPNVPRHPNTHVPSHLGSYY
# Outline: (§1)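 Beads coated with glutathione captured GST-fused human transcription factors that had been expressed in yeast, and the factors were then given DNA barcodes and pooled with a tag-only sample. The pools were incubated with 200 nmole of a random double-stranded 16-mer DNA library in Tris/NaCl/DTT/glycerol buffer for 30 min at room temperature, washed, crosslinked with 0.1% formaldehyde and proximity-ligated with BsaI/T4 ligase at 37 °C for 1 h. PCR amplification and Illumina NextSeq500 sequencing came last. Binding signal is each hexamer's read frequency for a factor divided by its frequency for the tag-only sample.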
# ELK1 = molecular target: T2, ELK1 (Homo sapiens, UniProt P19419 1-428); details: protein: recombinant; tags: N-terminal GST; dsDNA, one strand shown
# T2 sequence: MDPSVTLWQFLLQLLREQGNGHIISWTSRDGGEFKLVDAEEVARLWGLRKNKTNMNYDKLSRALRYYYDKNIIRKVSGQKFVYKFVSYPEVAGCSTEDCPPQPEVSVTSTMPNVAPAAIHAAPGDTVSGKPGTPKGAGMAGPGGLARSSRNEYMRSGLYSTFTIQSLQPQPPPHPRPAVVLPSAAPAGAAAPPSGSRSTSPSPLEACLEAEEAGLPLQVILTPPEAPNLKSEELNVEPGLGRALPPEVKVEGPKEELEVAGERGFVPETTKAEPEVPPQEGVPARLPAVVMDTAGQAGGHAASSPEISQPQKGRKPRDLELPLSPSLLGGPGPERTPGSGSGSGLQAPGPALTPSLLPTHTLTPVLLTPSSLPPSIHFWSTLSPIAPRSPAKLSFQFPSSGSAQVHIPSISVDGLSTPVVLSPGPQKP
# Outline: as §1
# GABPA = molecular target: T3, GABPA (Homo sapiens, UniProt Q06546 1-454); details: protein: recombinant; tags: N-terminal GST; dsDNA, one strand shown
# T3 sequence: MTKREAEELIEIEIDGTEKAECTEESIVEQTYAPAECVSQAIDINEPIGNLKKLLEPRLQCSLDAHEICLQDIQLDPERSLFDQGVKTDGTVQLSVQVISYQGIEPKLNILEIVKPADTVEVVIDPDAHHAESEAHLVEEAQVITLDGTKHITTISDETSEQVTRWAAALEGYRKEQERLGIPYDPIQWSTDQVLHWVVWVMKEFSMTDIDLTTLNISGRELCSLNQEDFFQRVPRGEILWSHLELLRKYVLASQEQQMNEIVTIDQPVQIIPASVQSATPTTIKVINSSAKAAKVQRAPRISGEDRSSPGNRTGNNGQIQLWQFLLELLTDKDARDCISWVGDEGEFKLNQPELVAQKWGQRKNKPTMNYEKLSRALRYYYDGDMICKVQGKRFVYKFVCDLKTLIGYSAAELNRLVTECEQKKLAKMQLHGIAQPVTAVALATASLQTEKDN
# Outline: as §1
# ERG = molecular target: T4, ERG (Homo sapiens, UniProt P11308 1-479); details: protein: recombinant; tags: N-terminal GST; dsDNA, one strand shown
# T4 sequence: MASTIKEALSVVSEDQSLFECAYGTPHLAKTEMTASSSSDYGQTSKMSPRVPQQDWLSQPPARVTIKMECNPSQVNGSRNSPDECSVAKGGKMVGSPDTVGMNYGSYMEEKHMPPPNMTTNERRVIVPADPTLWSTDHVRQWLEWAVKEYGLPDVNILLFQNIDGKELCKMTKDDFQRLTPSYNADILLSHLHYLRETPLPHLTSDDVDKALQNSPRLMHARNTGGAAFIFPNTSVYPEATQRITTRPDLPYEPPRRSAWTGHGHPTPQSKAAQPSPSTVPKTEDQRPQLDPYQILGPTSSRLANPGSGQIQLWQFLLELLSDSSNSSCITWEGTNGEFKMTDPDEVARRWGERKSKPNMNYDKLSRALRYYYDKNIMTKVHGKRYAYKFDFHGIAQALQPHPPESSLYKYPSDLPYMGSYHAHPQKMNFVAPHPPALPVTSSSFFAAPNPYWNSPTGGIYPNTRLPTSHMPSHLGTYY
# Outline: as §1
# ELF1 = ELF1 (Homo sapiens, UniProt P32519 1-619); details: protein: recombinant; tags: N-terminal GST; dsDNA, one strand shown
# ELF1, sequence (P32519 whole entry): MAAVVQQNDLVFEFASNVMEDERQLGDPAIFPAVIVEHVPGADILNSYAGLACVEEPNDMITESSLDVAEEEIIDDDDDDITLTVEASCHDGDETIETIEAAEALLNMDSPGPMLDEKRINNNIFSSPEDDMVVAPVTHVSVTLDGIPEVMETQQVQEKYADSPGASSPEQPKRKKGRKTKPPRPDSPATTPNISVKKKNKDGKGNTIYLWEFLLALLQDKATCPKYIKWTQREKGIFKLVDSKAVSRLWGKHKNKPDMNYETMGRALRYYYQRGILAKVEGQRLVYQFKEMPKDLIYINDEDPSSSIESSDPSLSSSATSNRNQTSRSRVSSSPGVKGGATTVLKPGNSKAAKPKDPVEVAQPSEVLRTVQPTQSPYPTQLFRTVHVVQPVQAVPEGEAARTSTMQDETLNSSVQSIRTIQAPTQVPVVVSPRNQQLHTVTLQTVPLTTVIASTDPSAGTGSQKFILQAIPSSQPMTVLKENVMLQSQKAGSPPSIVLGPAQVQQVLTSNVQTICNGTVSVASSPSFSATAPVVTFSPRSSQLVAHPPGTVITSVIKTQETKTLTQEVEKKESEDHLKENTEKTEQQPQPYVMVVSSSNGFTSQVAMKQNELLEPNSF
# Outline: as §1
# EHF = molecular target: T5, EHF (Homo sapiens, UniProt Q9NZC4 1-300); details: protein: recombinant; tags: N-terminal GST; dsDNA, one strand shown
# T5 sequence: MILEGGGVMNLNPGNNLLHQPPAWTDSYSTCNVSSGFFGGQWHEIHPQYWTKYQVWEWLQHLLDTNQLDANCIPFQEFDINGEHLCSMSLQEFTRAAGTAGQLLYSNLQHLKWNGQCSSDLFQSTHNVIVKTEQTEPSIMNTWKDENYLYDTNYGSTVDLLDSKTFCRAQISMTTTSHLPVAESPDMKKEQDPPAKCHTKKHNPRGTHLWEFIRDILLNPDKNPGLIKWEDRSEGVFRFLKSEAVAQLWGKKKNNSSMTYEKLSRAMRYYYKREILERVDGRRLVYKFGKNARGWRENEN
# Outline: as §1
# SPI1 = SPI1 (Homo sapiens, UniProt P17947 1-270); details: protein: recombinant; tags: N-terminal GST; dsDNA, one strand shown
# Outline: as §1
# SPIB = SPIB (Homo sapiens, UniProt Q01892 1-262); details: protein: recombinant; tags: N-terminal GST; dsDNA, one strand shown
# SPIB, sequence (Q01892 whole entry): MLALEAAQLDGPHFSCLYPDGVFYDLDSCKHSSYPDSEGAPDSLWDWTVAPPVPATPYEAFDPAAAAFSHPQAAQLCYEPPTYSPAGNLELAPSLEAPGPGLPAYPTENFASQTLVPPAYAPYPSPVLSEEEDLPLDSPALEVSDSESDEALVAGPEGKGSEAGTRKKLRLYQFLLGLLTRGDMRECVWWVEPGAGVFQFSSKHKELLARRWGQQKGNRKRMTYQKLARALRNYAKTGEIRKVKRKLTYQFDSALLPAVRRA
# Outline: as §1
# ELK3 = molecular target: T6, ELK3 (Homo sapiens, UniProt P41970 1-407); details: protein: recombinant; tags: N-terminal GST; dsDNA, one strand shown
# T6 sequence: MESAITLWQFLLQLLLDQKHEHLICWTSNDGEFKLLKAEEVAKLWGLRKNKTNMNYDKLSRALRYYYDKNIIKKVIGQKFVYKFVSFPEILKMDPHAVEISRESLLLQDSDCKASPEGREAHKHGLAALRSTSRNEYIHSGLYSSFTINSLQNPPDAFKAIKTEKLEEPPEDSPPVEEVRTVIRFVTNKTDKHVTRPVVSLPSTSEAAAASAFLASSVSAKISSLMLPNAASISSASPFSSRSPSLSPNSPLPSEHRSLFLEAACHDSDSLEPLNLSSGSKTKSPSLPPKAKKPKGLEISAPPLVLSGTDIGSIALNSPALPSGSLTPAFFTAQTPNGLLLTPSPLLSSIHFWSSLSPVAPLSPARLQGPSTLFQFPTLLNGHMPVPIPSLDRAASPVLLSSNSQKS
# Outline: as §1
# FEV = molecular target: T7, FEV (Homo sapiens, UniProt Q99581 1-238); details: protein: recombinant; tags: N-terminal GST; dsDNA, one strand shown
# T7 sequence: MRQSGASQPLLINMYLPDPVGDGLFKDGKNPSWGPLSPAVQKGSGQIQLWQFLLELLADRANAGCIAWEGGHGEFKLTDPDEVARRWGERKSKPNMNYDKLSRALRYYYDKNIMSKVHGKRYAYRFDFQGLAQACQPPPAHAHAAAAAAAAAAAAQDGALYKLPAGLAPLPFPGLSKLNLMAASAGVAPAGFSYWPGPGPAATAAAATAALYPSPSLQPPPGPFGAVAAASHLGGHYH
# Outline: as §1
# ETV5 = ETV5 (Homo sapiens, UniProt P41161 1-510); details: protein: recombinant; tags: N-terminal GST; dsDNA, one strand shown
# ETV5, sequence (P41161 whole entry): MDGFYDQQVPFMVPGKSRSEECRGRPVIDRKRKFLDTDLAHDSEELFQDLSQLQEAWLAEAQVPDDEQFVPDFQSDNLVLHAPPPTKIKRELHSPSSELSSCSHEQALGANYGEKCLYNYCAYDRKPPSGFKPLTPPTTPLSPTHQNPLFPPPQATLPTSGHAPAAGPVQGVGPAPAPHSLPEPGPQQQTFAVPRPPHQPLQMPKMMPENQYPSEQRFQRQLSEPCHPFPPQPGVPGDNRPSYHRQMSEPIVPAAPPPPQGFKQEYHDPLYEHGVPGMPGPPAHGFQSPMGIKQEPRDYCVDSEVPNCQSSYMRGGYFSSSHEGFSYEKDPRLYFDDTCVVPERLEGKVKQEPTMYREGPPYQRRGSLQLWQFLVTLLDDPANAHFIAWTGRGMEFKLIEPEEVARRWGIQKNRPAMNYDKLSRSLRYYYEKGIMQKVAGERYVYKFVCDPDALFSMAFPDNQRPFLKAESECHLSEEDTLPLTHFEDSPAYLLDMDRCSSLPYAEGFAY
# Outline: as §1
# HSF1 = HSF1 (Homo sapiens, UniProt Q00613 1-529); details: protein: recombinant; tags: N-terminal GST; chain copies: 3; dsDNA, one strand shown
# HSF1, sequence (Q00613 whole entry): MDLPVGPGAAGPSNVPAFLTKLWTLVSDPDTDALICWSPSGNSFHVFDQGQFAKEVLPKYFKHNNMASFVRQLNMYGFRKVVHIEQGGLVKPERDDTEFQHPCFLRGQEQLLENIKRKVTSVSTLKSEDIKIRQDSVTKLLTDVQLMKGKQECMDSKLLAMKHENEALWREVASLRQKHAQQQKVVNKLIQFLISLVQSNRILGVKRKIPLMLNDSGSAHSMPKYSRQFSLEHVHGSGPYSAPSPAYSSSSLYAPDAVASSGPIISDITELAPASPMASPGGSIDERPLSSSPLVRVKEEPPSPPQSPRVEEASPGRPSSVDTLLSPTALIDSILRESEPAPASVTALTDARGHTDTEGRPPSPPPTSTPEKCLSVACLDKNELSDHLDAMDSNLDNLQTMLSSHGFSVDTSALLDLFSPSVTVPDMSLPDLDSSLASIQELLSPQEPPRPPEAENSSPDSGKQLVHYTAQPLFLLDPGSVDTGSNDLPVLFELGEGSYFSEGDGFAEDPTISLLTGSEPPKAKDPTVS
# Outline: as §1
# SPIC = molecular target: T8, SPIC (Homo sapiens, UniProt Q8N5J4 1-248); details: protein: recombinant; tags: N-terminal GST; dsDNA, one strand shown
# T8 sequence: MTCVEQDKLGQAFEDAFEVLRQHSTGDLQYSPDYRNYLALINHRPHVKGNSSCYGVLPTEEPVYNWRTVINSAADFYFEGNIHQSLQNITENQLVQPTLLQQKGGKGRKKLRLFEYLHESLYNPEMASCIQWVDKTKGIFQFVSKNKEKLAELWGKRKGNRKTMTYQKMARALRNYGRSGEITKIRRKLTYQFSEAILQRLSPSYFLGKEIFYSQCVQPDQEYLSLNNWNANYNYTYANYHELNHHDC
# Outline: as §1
# ELF4 = ELF4 (Homo sapiens, UniProt Q99607 1-663); details: protein: recombinant; tags: N-terminal GST; dsDNA, one strand shown
# ELF4, sequence (Q99607 whole entry): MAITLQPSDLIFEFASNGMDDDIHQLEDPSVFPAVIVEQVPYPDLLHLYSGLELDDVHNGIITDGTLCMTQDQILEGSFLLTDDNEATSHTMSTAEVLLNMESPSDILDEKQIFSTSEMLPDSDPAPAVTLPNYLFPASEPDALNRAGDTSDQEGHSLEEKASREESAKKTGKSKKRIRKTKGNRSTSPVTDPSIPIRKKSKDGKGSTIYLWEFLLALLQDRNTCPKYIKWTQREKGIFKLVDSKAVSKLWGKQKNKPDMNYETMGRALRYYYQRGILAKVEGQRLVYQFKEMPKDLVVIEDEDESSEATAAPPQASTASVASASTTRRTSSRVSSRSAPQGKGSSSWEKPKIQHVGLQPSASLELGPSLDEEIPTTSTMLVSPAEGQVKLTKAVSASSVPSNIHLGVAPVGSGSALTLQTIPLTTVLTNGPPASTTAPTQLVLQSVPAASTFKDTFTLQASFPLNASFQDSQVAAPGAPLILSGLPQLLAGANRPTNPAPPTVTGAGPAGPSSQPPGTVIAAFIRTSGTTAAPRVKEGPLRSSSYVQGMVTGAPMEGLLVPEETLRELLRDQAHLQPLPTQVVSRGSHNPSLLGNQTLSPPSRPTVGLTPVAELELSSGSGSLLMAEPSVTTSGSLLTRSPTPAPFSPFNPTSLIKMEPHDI
# Outline: as §1
# ELK4 = molecular target: T9, ELK4 (Homo sapiens, UniProt P28324-2 1-405); details: protein: recombinant; tags: N-terminal GST; dsDNA, one strand shown
# T9 sequence: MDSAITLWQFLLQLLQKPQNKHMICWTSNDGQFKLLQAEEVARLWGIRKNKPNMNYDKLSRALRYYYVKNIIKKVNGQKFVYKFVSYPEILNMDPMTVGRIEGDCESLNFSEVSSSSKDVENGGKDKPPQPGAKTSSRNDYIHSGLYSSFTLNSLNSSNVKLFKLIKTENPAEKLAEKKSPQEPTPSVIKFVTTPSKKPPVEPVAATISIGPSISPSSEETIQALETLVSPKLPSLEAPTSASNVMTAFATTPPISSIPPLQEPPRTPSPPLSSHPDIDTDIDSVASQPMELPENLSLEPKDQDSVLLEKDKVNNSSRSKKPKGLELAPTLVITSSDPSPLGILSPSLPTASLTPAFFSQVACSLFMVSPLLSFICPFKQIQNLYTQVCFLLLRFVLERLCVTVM
# Outline: as §1
# ETV2 = molecular target: T10, ETV2 (Homo sapiens, UniProt O00321 1-342); details: protein: recombinant; tags: N-terminal GST; dsDNA, one strand shown
# T10 sequence: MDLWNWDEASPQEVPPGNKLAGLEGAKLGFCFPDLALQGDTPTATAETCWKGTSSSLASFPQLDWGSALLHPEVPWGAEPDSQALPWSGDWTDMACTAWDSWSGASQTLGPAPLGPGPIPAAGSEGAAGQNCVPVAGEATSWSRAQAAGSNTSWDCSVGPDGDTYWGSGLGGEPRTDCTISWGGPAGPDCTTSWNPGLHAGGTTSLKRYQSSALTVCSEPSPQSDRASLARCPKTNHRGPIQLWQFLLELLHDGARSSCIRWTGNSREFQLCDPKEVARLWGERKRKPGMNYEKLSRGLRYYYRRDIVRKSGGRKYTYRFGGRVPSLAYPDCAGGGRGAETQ
# Outline: as §1
# ELF3 = molecular target: T11, ELF3 (Homo sapiens, UniProt P78545 1-371); details: protein: recombinant; tags: N-terminal GST; dsDNA, one strand shown
# T11 sequence: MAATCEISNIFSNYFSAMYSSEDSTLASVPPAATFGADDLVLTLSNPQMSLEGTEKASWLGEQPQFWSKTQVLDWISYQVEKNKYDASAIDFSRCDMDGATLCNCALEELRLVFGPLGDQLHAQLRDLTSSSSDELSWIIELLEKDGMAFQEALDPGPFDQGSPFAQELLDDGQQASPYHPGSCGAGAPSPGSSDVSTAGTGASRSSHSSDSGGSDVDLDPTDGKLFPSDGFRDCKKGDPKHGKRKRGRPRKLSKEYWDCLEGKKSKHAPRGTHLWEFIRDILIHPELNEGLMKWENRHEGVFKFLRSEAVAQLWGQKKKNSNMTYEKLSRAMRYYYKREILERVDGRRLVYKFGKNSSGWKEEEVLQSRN
# Outline: as §1
# CRX = CRX (Homo sapiens, UniProt O43186 1-299); details: protein: recombinant; tags: N-terminal GST; dsDNA, one strand shown
# CRX, sequence (O43186 whole entry): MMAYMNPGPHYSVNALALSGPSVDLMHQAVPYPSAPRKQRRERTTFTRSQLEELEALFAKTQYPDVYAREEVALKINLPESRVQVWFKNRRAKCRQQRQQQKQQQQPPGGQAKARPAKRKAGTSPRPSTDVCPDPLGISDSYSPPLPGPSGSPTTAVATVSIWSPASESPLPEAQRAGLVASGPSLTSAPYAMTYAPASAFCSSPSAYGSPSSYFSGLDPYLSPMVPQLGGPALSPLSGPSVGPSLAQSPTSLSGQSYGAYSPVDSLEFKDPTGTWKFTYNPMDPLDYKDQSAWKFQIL
# Outline: as §1
# ETV1 = ETV1 (Homo sapiens, UniProt P50549 1-477); details: protein: recombinant; tags: N-terminal GST; dsDNA, one strand shown
# ETV1, sequence (P50549 whole entry): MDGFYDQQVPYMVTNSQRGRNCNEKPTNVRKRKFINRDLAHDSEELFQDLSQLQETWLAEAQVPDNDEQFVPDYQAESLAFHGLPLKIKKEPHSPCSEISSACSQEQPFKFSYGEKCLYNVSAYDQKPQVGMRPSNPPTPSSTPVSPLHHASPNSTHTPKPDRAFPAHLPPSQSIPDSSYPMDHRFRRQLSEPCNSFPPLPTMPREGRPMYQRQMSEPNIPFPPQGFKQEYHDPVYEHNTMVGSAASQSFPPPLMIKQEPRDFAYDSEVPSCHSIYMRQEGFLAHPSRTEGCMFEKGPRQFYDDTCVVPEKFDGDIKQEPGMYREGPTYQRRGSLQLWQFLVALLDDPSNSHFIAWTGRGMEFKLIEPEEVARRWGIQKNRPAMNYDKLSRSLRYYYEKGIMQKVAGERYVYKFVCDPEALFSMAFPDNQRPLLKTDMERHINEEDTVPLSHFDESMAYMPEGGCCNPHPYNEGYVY
# Outline: as §1
sequence,measurement,setting,value
AAGAAC,binding signal,FLI1,"1.13 fold enrichment (6-mer frequency, TF over GST control)"
same,binding signal,ELK1,"1.18 fold enrichment (6-mer frequency, TF over GST control)"
same,binding signal,GABPA,"1.15 fold enrichment (6-mer frequency, TF over GST control)"
same,binding signal,ERG,"1.22 fold enrichment (6-mer frequency, TF over GST control)"
same,binding signal,ELF1,"1.17 fold enrichment (6-mer frequency, TF over GST control)"
same,binding signal,EHF,"1.24 fold enrichment (6-mer frequency, TF over GST control)"
same,binding signal,SPI1,"1.14 fold enrichment (6-mer frequency, TF over GST control)"
same,binding signal,SPIB,"1.05 fold enrichment (6-mer frequency, TF over GST control)"
same,binding signal,ELK3,"1.24 fold enrichment (6-mer frequency, TF over GST control)"
same,binding signal,FEV,"1.19 fold enrichment (6-mer frequency, TF over GST control)"
same,binding signal,ETV5,"1.16 fold enrichment (6-mer frequency, TF over GST control)"
same,binding signal,HSF1,"1.63 fold enrichment (6-mer frequency, TF over GST control)"
same,binding signal,SPIC,"1.24 fold enrichment (6-mer frequency, TF over GST control)"
same,binding signal,ELF4,"1.2 fold enrichment (6-mer frequency, TF over GST control)"
same,binding signal,ELK4,"1.18 fold enrichment (6-mer frequency, TF over GST control)"
same,binding signal,ETV2,"1.13 fold enrichment (6-mer frequency, TF over GST control)"
same,binding signal,ELF3,"1.16 fold enrichment (6-mer frequency, TF over GST control)"
same,binding signal,CRX,"1.28 fold enrichment (6-mer frequency, TF over GST control)"
same,binding signal,ETV1,"1.22 fold enrichment (6-mer frequency, TF over GST control)"
